# Rows were chosen to be rich in hits. Some 11% of all compounds tested hit in one or more screens of this group.
# HCV inh: blocks hepatitis C virus. actives 3.4% (n = 340,000). Huh7.5.1 HCVcc-Cre infection, luciferase reporter, 44 h. Potency, µM (top dose mostly 41.8 µM), for inactives: at the top dose activity change, negative = inhibition, hits mostly inhibitors
#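 Infectious HCV cell culture screen: compound-treated cells (1,000/well, pre-plated 4 h) are infected with HCVcc-Cre at roughly 0.5 moi and grown 44 h. Infection is quantified by luciferase signal after 15 min substrate incubation at room temperature.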
# Pf growth 48h: P. falciparum growth inhibition at 48 hours (one generation); actives 5.9% (n = 310,000); Potency, µM (series often up to 28.7 µM), inactives show at the top dose activity change, negative = inhibition, most hits filed as inhibitors; P. falciparum luciferase growth in erythrocytes, 48 h
#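 Compounds are pin-transferred into medium, infected erythrocytes (2% hematocrit, 0.1% parasitemia final) are added, and plates sit one parasite generation at 37 C in 5% CO2. Detection reagent is then added and luminescence measured.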
# Pf growth 96h: inhibits malaria parasite growth, 96 h. Potency, µM (series often up to 28.7 µM), inactives show at the highest dose activity change, negative = inhibition, usual class: inhibitors. actives 6.9% (n = 320,000). AID 504834. P. falciparum luciferase reporter growth, 96 h
#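 96 h incubation, 37 C, 5% CO2, of luciferase-reporter P. falciparum-infected RBCs (2% hematocrit, 0.05% parasitemia final) with test compounds; endpoint luminescence.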
# AMA1 RON2 block: AMA1-RON2 (P. falciparum) interaction inhibition. AlphaScreen AMA1-biotinylated RON2 peptide binding. Potency, µM (doses to about 58.2 µM), for inactives: at the highest dose activity change, negative = inhibition, hits mostly inhibitors. actives 0.2% (n = 360,000). AID 720542;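 further: 0% = vehicle wells and -100% = peptide control; nearly all actives have a fitted effect of over 45% in size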
#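 AMA1 (3D7) with his tag at 25 nM final met compounds first, then biotinylated RON2 peptide at 25 nM; detection used donor plus acceptor beads, 10 µg/mL apiece, read by AlphaScreen after 30 min at room temperature.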
# * hit, by the source's call; i = inactive; ? = inconclusive; . = no result shown; [ ] = remark or other dose. The call rests on the fitted dose curve; in most records, active means well fitted curve in the direction sought with a large enough effect; inconclusive means small, poorly fitted or top-dose-only effect, or another doubt; inactive means no such curve, though single readings can be large; an effect the other way counts as inactive or inconclusive. Unless noted, on the % scale 0 is the no-effect control and ±100 the full control effect; potency means the concentration at half of the fitted maximal effect.
SMILES,HCV inh,Pf growth 48h,Pf growth 96h,AMA1 RON2 block
COC(=O)c1cc(C(=O)Nc2ccc(C)cn2)cc([N+](=O)[O-])c1,?,18%,12µM*,3%
CN(C)c1oc(-c2ccc(OCc3ccccc3)cc2)nc1C#N,?,-14%,5.2µM*,-29%
CC(=O)c1ccc(NC(=O)c2cnn3c(C(F)F)cc(C4CC4)nc23)cc1,-3%,.,.,8%
Cc1ccc(NC(=S)NC(=O)C2CCCC2)c(Br)c1,?,.,.,49%
CCn1c(=O)n(CC)c2cc(N3CCCC3)c(NC(=O)c3cccc(C)c3)cc21,13µM*,0%,?,-6%
O=C(c1ccccc1)N1CCN(c2ncnc3c(-c4ccccc4)nsc23)CC1,-17%,-29%,19%,0%
CCN(CC)C(=O)C[n+]1cccc(C(N)=O)c1,1%,-5%,?,1%
CCOC(=O)/C(=N/Nc1ccccc1)c1csc(Nc2ccccc2)n1,?,.,?,-12%
Cc1ccc(NC(=O)c2ccc3c(=O)n4c(nc3c2)CCCCC4)nc1,?,29%,3%,-8%
CC(=O)n1cc([C@H]2C=C(C(=O)Nc3ccccc3)O[C@@H](OCCCCO)C2)c2ccccc21,-13%,9.3µM*,?,-7%
Cc1ccc(Cl)cc1N1CCN(C(=O)Cc2ccc(-n3c(=O)[nH]c4ccsc4c3=O)cc2)CC1,4%,-7%,-29%,-19%
Cc1ccc(S(=O)(=O)N2CCCCC2)cc1NC(=O)c1ccncc1,12%,61%,?,-10%
CCOC(=O)c1sc(NC(=O)CSc2n[nH]c(CC(C)C)n2)nc1C,?,4%,?,8%
O=S(=O)(CCSc1nc2ccccc2s1)c1nc2ccccc2s1,?,12µM*,37%,-13%
CCOC(=O)c1ccccc1-n1c(C)cc(C2N=C(N)Nc3nc4ccccc4n32)c1C (stereo not drawn),-8%,.,1.7µM*,36%
Cn1nc(C(=O)NCc2cccs2)c2ccccc2c1=O,-4%,-5%,?,-1%
COc1ccccc1NC(=O)N[C@@H](Cc1c[nH]c2ccccc12)C(=O)NN,7%,?,?,26%
CC(C)(C)OC(=O)NCCCCCNC(=O)c1[nH]cnc1C(=O)Nc1ccccc1,-1%,?,?,120%
CN(C(=O)CSC1=NC2C(N=N1)c1cc(Br)ccc1N2C)C1CCCCC1 (stereo not drawn),4%,12%,?,2%
Cc1ccc(Cn2c(CN(C)Cc3ccccc3)nc3c2c(=O)n(C)c(=O)n3C)cc1,?,?,.,17%
O=C(NCC1CCCO1)C(c1cccs1)N(Cc1ccccc1)C(=O)c1ccc(-c2ccccc2)[nH]1 (stereo not drawn),11%,?,i,?
Nn1c(SCC(=O)NC(=O)NCc2ccco2)nnc1-c1ccc(OC(F)F)cc1,12%,5%,.,-10%
COc1ccc(OC)c(NC(=O)CSc2nc3ccccc3c(=O)n2CC2CCCO2)c1 (stereo not drawn),?,?,?,2%
CC(C)(C)c1ccc2c(c1)N(CC(=O)N1CCCC1)C(=O)CO2,-3%,12µM*,-30%,1%
CC(C)Cc1nnc(NC(=O)CN2C(=O)NC3(CC(C)CC(C)(C)C3)C2=O)s1 (stereo not drawn),4%,?,17µM*,16%
SMILES,HCV inh,Pf growth 48h,Pf growth 96h,AMA1 RON2 block
Cc1ccc(Cn2c(=N)c(C(=O)NCc3ccco3)cc3c(=O)n4ccccc4nc32)cc1,11µM*,4.1µM*,0%,-21%
CCCCn1c(O)c(C=NC2CCCCC2N)c(=O)[nH]c1=O (stereo not drawn),10%,-15%,.,109%
COC(=O)c1cn(-c2ccccc2)nc1-c1ccc(OC)cc1,13µM*,-14%,-9%,12%
COc1ccnc(N2CCN(c3cccc(C(F)(F)F)c3)CC2)c1C#N,19%,16%,49%,9%
Cc1nn(C)c(Cl)c1C(=O)NCC(=O)NCc1ccccc1,1%,i,10%,6%
CCOc1ccccc1NC(=S)/C(=C(\[O-])c1ccc2c(c1)OCCO2)[n+]1ccc(CC)cc1,-18%,.,2.3µM*,63%
COc1ccc(-c2cc(C(=O)Nc3ccc(OC)c(OC)c3)[nH]n2)c(C)c1,.,.,.,3%
Cc1cc(NC(=O)COn2nnc3ccc(S(C)(=O)=O)cc32)ccc1Br,10µM*,-10%,26%,0%
O=C(Nc1ccc(S(=O)(=O)N2CCCC2)cc1)c1ccc(CN2CCOCC2)cc1,6.3µM*,?,24%,-2%
O=C(CCN1C(=O)C2CC=CCC2C1=O)Nc1ccc(S(=O)(=O)N2CCCCC2)cc1 (stereo not drawn),0%,?,-3%,-8%
O=C(c1cc(COc2cccc(C(F)(F)F)c2)on1)N1CCC(Oc2cccnc2)CC1,11µM*,-15%,54%,-8%
CCOc1ccc(CNC(=O)c2ccc(Sc3ccc(Cl)cc3)c(NC(C)=O)c2)cc1OC,13µM*,-9%,-9%,3%
O=S(=O)(c1ccccc1)[C@@]1(c2ccc(Br)cc2)C[C@@H]2ON=C(c3ccccc3)[C@@H]2C1,10µM*,?,?,-1%
c1ccc(CSc2ccc(-c3cccnc3)nn2)nc1,3%,37%,28%,4%
Cc1noc(C)c1CSCC(=O)Oc1ccc(N(C)S(=O)(=O)c2ccc(Cl)cc2)cc1,3%,-4%,23%,-8%
O=C(Nc1cccc(C(F)(F)F)c1)OC1CN2CCC1CC2 (stereo not drawn),-30%,22%,1%,19%
O=C(Nc1ccc2c(c1)OCCO2)c1cc(-c2ccccc2)nc2ccccc12,?,?,?,-14%
Cc1cc(C)cc(OCC(=O)NNC(=O)c2ccccn2)c1,?,5.2µM*,3.3µM*,76%
COc1ccc(C(=O)NCC(C)(C)N2CCOCC2)cc1S(=O)(=O)N1CCCC1,4%,-2%,-17%,-12%
CC(OC(=O)C1CCN(c2ccc(C(F)(F)F)cn2)CC1)C(=O)Nc1ccc(S(N)(=O)=O)cc1 (stereo not drawn),.,?,13µM*,8%
CC12CCC(O)CC1=CCC1C2CCC2(C)C3=NN=CC3CC12 (stereo not drawn),10%,.,.,-10%
O=C(Nc1cccnc1)c1ccc(Cl)c(Cl)c1,-2%,?,6.6µM*,11%
Cn1nc(C(=O)Nc2cccc(S(=O)(=O)N3CCOCC3)c2)c2ccccc2c1=O,?,?,-5%,-4%
CC1CCN(CC(O)COC2CC(C)CCC2C(C)C)CC1 (stereo not drawn),-24%,12µM*,?,-3%
CC(C)c1nnc(NC(=O)CCS(=O)(=O)c2nc(-c3cccs3)cc(C(F)(F)F)n2)s1,4%,28%,0.74µM*,2%
O=C(Nc1nc2cc3c(cc2s1)OCO3)c1ccco1,0%,36%,86%,4%
CCc1ccccc1NC(=O)CN(C)C(=O)Cn1ncc(Cl)c(Cl)c1=O,2.8µM*,-22%,6%,-9%
Cc1cc(OCC(=O)NNC(=O)c2ccncc2)cc(C)c1Cl,4%,?,10µM*,119%
COC(=O)c1cc(NC(=O)c2cc(C(C)(C)C)nn2Cc2ccc(F)cc2)ccc1N1CCOCC1,10µM*,6.6µM*,-11%,0%
